This is an account of results in PubChem BioAssay AID1663 (Broad Institute, 2009).

Out of some 300,000 compounds screened, about 660 (0.22%) were called active. The list comes from a sample in which actives are over-represented; it also holds similar structures and randomly drawn compounds. Unmarked numbers belong to inactive results.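 How the source made its calls: active means mean replicate score, as percent of positive control, at or above 50; inconclusive means mean below 50 but at least one replicate at or above 50; inactive means mean and every replicate below 50.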

This assay in a line: blockers of SFLLRN-triggered platelet ATP release – cell-based, MLPCN, human platelets, primary screen (AID 1663). The settings on record: human platelet-rich plasma, SFLLRN dense granule ATP release, luminescence; stronger effect = higher value;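 compounds screened at 7.5 µM in platelet-rich plasma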.
A word on the inhibition: it is the change of the read-out against control, counted positive when it falls. With `Cc1cccc(NC(=O)CCn2c(=O)oc3ccccc32)c1`, the inhibition is 8.63%. The same measure for `C=C(C)COc1ccc(-c2ncncc2-c2ccc(OC)cc2)c(O)c1`: 3.43%. To `O=[N+]([O-])c1ccc2c(c1)Nc1nc3ccccc3nc1N2` belongs -4.77%; to `C=CCn1c(-c2ccc(Cl)cc2)ccc(C#N)c1=O`, 1.51%.

As to `COc1ccc(-c2cc(-c3ccc(N)cc3)nc(N)c2C#N)cc1OC`, the inhibition is 0.00483%. Consider `COc1ccc(/C=N/NC(=O)Cn2cc(C(F)(F)F)ccc2=O)cc1`, for which the inhibition was 3.51%. As to `Cc1ccnc(NC(=O)c2ccoc2C)c1`, the inhibition was 50.8% (active). The same measure for `Nc1nonc1-n1nnc(C(=O)N/N=C/c2ccc(Cl)cc2)c1-c1ccc2c(c1)OCO2`: 2.68%; for `O=C1NNC(c2ccccc2)=N/C1=C\c1ccc(Cl)cc1`: -15.9%. The same measure for `O=C(CN1CCOCC1)N1CCCc2c1c(=O)oc1ccc(OCc3ccccc3)cc21`: -1.74%. The same measure for `CC(C)Oc1ccc(CCc2n[nH]c(=S)n2Cc2ccccc2)cc1`: -6.11%. `[O-][N+]12CCCCC1CCCC2CO` (stereo not drawn): the inhibition is 4.81%. To `CCOc1ccc(/C(O)=C2\C(=O)C(=O)N(c3ccc(OC)cc3)C2c2ccccc2[N+](=O)[O-])cc1` (stereo not drawn) belongs 14.9%.

As to `CCOC(=O)C1C(c2ccc(OC)c(OC)c2)c2c([nH][nH]c2=O)CC1(C)O` (stereo not drawn), the inhibition was 57.3% (active).

Turning to `COc1cc(SC)ccc1C(=O)Nc1cc(C)ccn1`, the inhibition was 5.66%. The same measure for `Cc1c(Cl)cccc1NC(=O)NCc1ccc(C)n1C`: -4.12%; for `CCN1C(=NCc2ccc(OC)cc2)N[C@@H](CCc2ccccc2)[C@H](C(=O)NCc2ccc(OC)cc2)[C@H]1C`: 9.74%; for `COc1ccc(C(=O)OCC(=O)NC(=O)CCSc2ccccc2)cc1`: -1.32%. The same measure for `CC(=O)CCS(=O)(=O)c1ccc(C)c(C)c1`: 3.49%; for `CCN1CCN(C(=O)C2CCCN(S(=O)(=O)c3ccc(OC)c(OC)c3)C2)CC1` (stereo not drawn): 5.04%. To `O=C(CSc1ccc2nnc(-c3ccccc3)n2n1)N1CCCc2ccccc21` belongs 17.4%; to `Cc1nc2ccc(C(=O)N/N=C/c3ccc(O)cc3)cc2[nH]1`, -1.64%.

On to `COc1ccc(C(=O)COC(=O)c2ccc3ccccc3n2)cc1`, for which the inhibition was -2.98%.

Regarding `O=[N+]([O-])c1ncc(Br)cc1Nc1ccccc1`, the inhibition was -1.96%. For the compound `Cn1c(=O)n(CCc2ccccc2)c(=O)c2c1nc1n2CCCN1c1ccccc1`, the inhibition was -2.86%. Consider `COC(=O)[C@@]12CCCN1[C@H](c1ccc(-c3ccc(F)cc3)c(OC)c1)[C@H]1C(=O)N(C)C(=O)[C@H]12`, for which the inhibition is 0.984%. The same measure for `C=CCn1c(C)cc(C2=NNC(=NCC)SC2)c1C`: 50.4% (active); for `Cc1c(Cl)cccc1NC(=S)NCC(O)c1ccccc1` (stereo not drawn): 3.98%; for `CCn1c(SC(C)C(=O)Nc2ccc(N3CCOCC3)cc2)nnc1-c1ccco1` (stereo not drawn): -6.89%. The same measure for `O=C(Nc1cccc(-c2cscn2)c1)C1CCN(Cc2ccsc2)CC1`: -6.81%; for `O=C(Oc1ccc(Br)cc1)c1cccnc1`: 3.93%.

With `O=C(c1ccco1)N1CCN(CCOc2ccccc2)CC1`, the inhibition was -1.03%. As to `COc1ccc(C(=O)Nc2cccc(NC(=O)c3ccc(OC)cc3OC)n2)c(OC)c1`, the inhibition is 10.1%.

`COc1ccc(-c2cn3ccc(C)cc3n2)cc1`: the inhibition was 64.2% (active).

For the compound `O=C(Nc1ccn(Cc2ccccc2)n1)c1n[nH]c([N+](=O)[O-])c1Cl`, the inhibition is 0.241%.

On to `COc1ccc(-c2nc(N)sc2C2(O)C(=O)Nc3c(Br)cc(F)cc32)cc1OC` (stereo not drawn), for which the inhibition is 7.83%.

Take `COc1ccc(/C(C)=N/NC(=O)c2ccc3nc[nH]c3c2)cc1`: the inhibition was 8.86%. Regarding `CCCCn1c(N)c(N(CCC(C)C)C(=O)c2ccc(COc3ccccc3)o2)c(=O)[nH]c1=O`, the inhibition was -0.548%. The same measure for `COc1ccc(NC(=O)c2cc(-c3ccc(C)cc3)on2)cc1`: 7.98%; for `OCCC1CN(Cc2cccc(OC3CCCC3)c2)CCN1Cc1ccsc1` (stereo not drawn): -11.2%; for `Cc1ccc2c(C)c(C(=O)N(C)CCC3CCCCO3)oc2c1C` (stereo not drawn): 4.71%. The same measure for `COc1ccc(NC(=O)CC(NC(C)c2ccccc2)C(=O)O)cc1` (stereo not drawn): -14.9%; for `COc1cccc(C(=O)c2cc3ccc(O)cc3oc2=O)c1`: 69.5% (active); for `CNC(=O)C1CC(=O)N(Cc2ccc3c(c2)OCO3)C(=Nc2ccc(F)cc2)S1` (stereo not drawn): -5.44%. To `COC(=O)CN1C(=O)C(C)(C)Oc2ccc(C(=O)Nc3cccc(OC)c3)cc21` belongs -3.5%; to `CC(C)(C)NC(=O)NC(=O)COC(=O)C1c2ccccc2Oc2ccccc21`, -3.75%. Take `COc1ccccc1OCc1ccc(C(=O)N2CCN(C)CC2)o1`: the inhibition is -1.97%. Consider `Cc1nonc1C(=O)N/N=C/c1ccc(O)cc1`, for which the inhibition was 103% (active). Regarding `Cc1ccc(OCC(=O)Oc2ccccc2[N+](=O)[O-])cc1`, the inhibition is -2.97%. Turning to `C=CCNCCCCOc1ccccc1`, the inhibition was 3.06%. To `O=C(O)CC/C(=C\c1cc2c(cc1Br)OCO2)c1nc2ccccc2s1` belongs 17.4%; to `O=C(Nc1ccn(Cc2ccc(F)cc2)n1)c1ccncc1`, 50.5% (active). As to `COc1cccc(C(C(=O)NC2CCCC2)N(C(=O)c2ccco2)c2cccc(C(C)=O)c2)c1OC` (stereo not drawn), the inhibition is -1.88%.

For `CCOC(=O)C1C(c2ccc(O)cc2)NC(=O)NC1(O)C(F)(F)F` (stereo not drawn), the inhibition was -5.44%. To `C/C=C/C(=O)OCC(=O)Nc1ccc(F)cc1Cl` belongs 1.87%.

With `Cc1nn(C)c(Cl)c1CN1CCC(Oc2ccc(C(=O)N3CCCC3)cc2)CC1`, the inhibition is 0.366%. To `CCOc1ccc(S(=O)(=O)N2CCC(C(=O)NCc3ccccn3)CC2)cc1Cl` belongs -1.17%; to `CCOC(=O)N1CCN(C(=O)c2ccc3c(=O)n(CCc4ccc(OC)c(OC)c4)c(=O)[nH]c3c2)CC1`, -6.61%. The same measure for `COc1cccc(C(=O)Nc2ccc(N3CCN(C(=O)c4ccco4)CC3)cc2)c1`: -47.4%; for `COc1ccc(C(=O)Nc2ccccc2C(=O)NCc2ccco2)cc1`: 12%.

`Cc1cccc(N=C2NN=C(c3c[nH]c4ccccc34)CS2)c1`: the inhibition was -0.733%. Take `O=C(Nc1ccc(S(=O)(=O)NCC2CCCO2)cc1)c1ccc(F)cc1` (stereo not drawn): the inhibition was -4.99%. With `Cc1onc(C(=O)Nc2ccc3c(c2)OCO3)c1[N+](=O)[O-]`, the inhibition was 75.7% (active).
